The source made the active and inactive calls. Unless noted, the rule behind the calls is not given here.
Legend:
[1] = test system: XIP peptide (Xip251-270) binding; assay: small-molecule binders of XIP peptide, primary screen, biochemical, small-molecule microarray, fluorescence 635/667 nm, 0.1 µg/mL protein (AID 1182); conditions: fluorescent protein binding, 635 nm, higher = more signal, called active from +8 up or from −8 down
XIP peptide (Xip251-270) = assay: small-molecule binders of XIP peptide, primary screen, biochemical, small-molecule microarray, fluorescence 635/667 nm, 0.5 µg/mL protein (AID 1183); conditions: small-molecule microarray binding, fluorescence 635 nm; higher = more signal
[2] = Plasmodium falciparum growth inhibition, primary screen, strain 3D7, DAPI fluorescence, 100 nL (AID 1184);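 note: parasites grown inside human red blood cells in medium with human serum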; conditions: P. falciparum 3D7 growth, 3 d, higher = more signal
[3] = biological target: Homeobox protein Hox-A13 (Mus musculus) (UniProt Q62424); assay: inhibitors of HoxA13-DNA binding, primary screen, biochemical, fluorescence polarization, labeled oligonucleotide (AID 1185); conditions: 15 min, higher = more signal, called active from +8 up or from −8 down
Homeobox protein Hox-A13 (Mus musculus), sequence (Q62424 whole entry, looked up): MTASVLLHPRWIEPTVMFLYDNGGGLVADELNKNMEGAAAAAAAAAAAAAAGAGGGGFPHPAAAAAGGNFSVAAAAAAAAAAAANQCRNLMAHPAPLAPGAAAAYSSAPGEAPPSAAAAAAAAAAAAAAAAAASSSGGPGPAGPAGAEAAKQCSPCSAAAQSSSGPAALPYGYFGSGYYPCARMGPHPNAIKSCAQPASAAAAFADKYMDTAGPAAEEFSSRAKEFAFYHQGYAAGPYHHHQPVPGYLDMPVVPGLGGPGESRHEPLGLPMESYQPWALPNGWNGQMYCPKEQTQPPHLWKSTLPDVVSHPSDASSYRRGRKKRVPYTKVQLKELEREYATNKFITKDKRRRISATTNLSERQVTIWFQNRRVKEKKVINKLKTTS

[4] = inhibitors of hydroxyurea-induced Chk1 phosphorylation, primary screen, imaging, HeLa, phospho-Chk1 antibody, percent positive cells (AID 1186); conditions: hydroxyurea-induced phospho-Chk1 immunofluorescence imaging, higher = more signal
[5] = inhibitors of hydroxyurea-induced Chk1 phosphorylation, primary screen, imaging, HeLa, phospho-Chk1 nuclear intensity (AID 1187); conditions: hydroxyurea-induced phospho-Chk1 immunofluorescence imaging, higher = more signal

Cc1ccc(S[C@]2(C(=O)NCCN3CCOCC3)CC(=O)N(C(C)C)[C@@H]2c2ccc(CO)cc2I)cc1
composite z-score [1]: 0.342 (inactive)
composite z-score (XIP peptide (Xip251-270)): 0.93
z-score [2]: -0.191
z-score [3]: -3.43 (inactive)
z-score [4]: -0.395 (inactive)
z-score [5]: -0.0483 (inactive)

NCCCCCCNC(=O)[C@@H]1C[C@@H]2C(=O)NCC(=O)N2[C@@H]1c1cccc(OCCO)c1
composite z-score [1]: 0.592 (inactive)
composite z-score (XIP peptide (Xip251-270)): 0.354
z-score [2]: 0.418
z-score [3]: -1.96 (inactive)
z-score [4]: 0.13 (inactive)
z-score [5]: 0.118 (inactive)

C=C(C(=O)CC[C@@H](OC(=O)c1cccnc1)c1cccc(OCCO)c1)C(C)C
composite z-score [1]: -0.0726 (inactive)
composite z-score (XIP peptide (Xip251-270)): 0.61
z-score [2]: -2.56
z-score [3]: -3.51 (inactive)
z-score [4]: -0.361 (inactive)
z-score [5]: 0.519 (inactive)

CCCNC(=O)[C@@]1(Sc2ccc(C)cc2)CC(=O)N(Cc2cc(C(F)(F)F)cc(C(F)(F)F)c2)[C@@H]1c1ccc(CO)cc1
composite z-score [1]: -0.0515 (inactive)
composite z-score (XIP peptide (Xip251-270)): 0.136
z-score [2]: -1.1
z-score [3]: -0.323 (inactive)
z-score [4]: -0.0515 (inactive)
z-score [5]: 0.0821 (inactive)

C=CCNC(=O)[C@H]1[C@@H]2C(=O)O[C@@H](c3ccccc3)[C@@H](c3ccccc3)N2[C@@H](c2ccc(O)cc2)[C@]12C(=O)Nc1ccccc12
composite z-score [1]: -0.067 (inactive)
composite z-score (XIP peptide (Xip251-270)): 0.821
z-score [2]: 0.478
z-score [3]: -3.97 (inactive)
z-score [4]: 0.0866 (inactive)
z-score [5]: 0.432 (inactive)

C=CC[C@@]1(C(=O)NCCCOC)N=C(c2ccc(OCCCO)cc2)O[C@@H]1c1ccccc1CN=[N+]=[N-]
composite z-score [1]: 0.204 (inactive)
composite z-score (XIP peptide (Xip251-270)): 0.44
z-score [2]: -2.25
z-score [3]: -5.2 (inactive)
z-score [4]: -0.551 (inactive)
z-score [5]: -0.721 (inactive)

C=CCNC(=O)[C@H]1[C@@H]2C(=O)O[C@@H](c3ccccc3)[C@@H](c3ccccc3)N2[C@@H](c2ccc(OCCO)cc2)[C@]12C(=O)N(C(=O)OCCOC)c1ccc(C#CCC(C(=O)OC)C(=O)OC)cc12
composite z-score [1]: 0.275 (inactive)
composite z-score (XIP peptide (Xip251-270)): 0.734
z-score [2]: -1.82
z-score [3]: -0.253 (inactive)
z-score [4]: 0.338 (inactive)
z-score [5]: 0.475 (inactive)

O=C1NC(=O)C2C1C=CC(C(O)c1ccc(F)cc1)N2Nc1ccc(Cl)cc1Cl (configuration not stated)
composite z-score [1]: -0.138 (inactive)
composite z-score (XIP peptide (Xip251-270)): -0.258
z-score [2]: -0.525
z-score [3]: -5.48 (inactive)
z-score [4]: -0.142 (inactive)
z-score [5]: 0.116 (inactive)

[N-]=[N+]=NCc1ccccc1[C@H]1OC(c2ccc(OCCCO)cc2)=N[C@@]1(Cc1ccccc1N=[N+]=[N-])C(N)=O
composite z-score [1]: -0.19 (inactive)
composite z-score (XIP peptide (Xip251-270)): 0.599
z-score [2]: -0.885
z-score [3]: -6.25 (inactive)
z-score [4]: 0.052 (inactive)
z-score [5]: 0.516 (inactive)

COCCOC(=O)N1C(=O)[C@@]2(c3cc(C#CC4=CCCCC4)ccc31)[C@H](c1ccc(O)cc1)N1[C@H](c3ccccc3)[C@H](c3ccccc3)OC(=O)[C@H]1[C@@H]2C(=O)N1CCc2cc(OC)c(OC)cc2C1
composite z-score [1]: 2.12 (inactive)
composite z-score (XIP peptide (Xip251-270)): 0.556
z-score [2]: -2.06
z-score [3]: 0.0698 (inactive)
z-score [4]: 0.301 (inactive)
z-score [5]: 0.404 (inactive)

O=C1C2C=CC(C(O)C3CCCCC3)N(Nc3ccccc3F)C2C(=O)N1c1ccccc1 (configuration not stated)
composite z-score [1]: 0.352 (inactive)
composite z-score (XIP peptide (Xip251-270)): 0.738
z-score [2]: -0.193
z-score [3]: 0.182 (inactive)
z-score [4]: 0.0253 (inactive)
z-score [5]: 0.0942 (inactive)

COc1cc(CO)cc(I)c1O[C@H]1C=C(C(=O)NCCO)C[C@@H](N(CCN2CCOCC2)C(=O)C2CCCO2)[C@@H]1O (some centres not stated)
composite z-score [1]: 0.0188 (inactive)
composite z-score (XIP peptide (Xip251-270)): 0.0326
z-score [2]: 0.0945
z-score [3]: -1.59 (inactive)
z-score [4]: -0.866 (inactive)
z-score [5]: -0.723 (inactive)

O=C1C2C=CC(C(O)c3ccccn3)N(Nc3ccc([N+](=O)[O-])cc3)C2C(=O)N1c1ccccc1 (configuration not stated)
composite z-score [1]: 0.406 (inactive)
composite z-score (XIP peptide (Xip251-270)): 0.0784
z-score [2]: -0.22
z-score [3]: -5.58 (inactive)
z-score [4]: 1.25 (inactive)
z-score [5]: -0.213 (inactive)

CCOC(=O)C1=CCC(c2cccn2C(=O)OC(C)(C)C)N(S(=O)(=O)c2ccc(C)cc2)C1 (configuration not stated)
composite z-score [1]: 0.153 (inactive)
composite z-score (XIP peptide (Xip251-270)): 0.732
z-score [2]: -1.62
z-score [3]: 0.323 (inactive)
z-score [4]: -1.06 (inactive)
z-score [5]: -1.18 (inactive)

C=CCOC(=O)[C@@H]1[C@H]2C(=O)O[C@H](c3ccccc3)[C@H](c3ccccc3)N2[C@H](c2ccc(OCCOC(=O)[C@@H]3C[C@@H]4C(=O)N[C@@H](CC(C)C)C(=O)N4[C@@H]3c3ccc(O)cc3)cc2)[C@@]12C(=O)Nc1ccc(I)cc12
composite z-score [1]: 0.78 (inactive)
composite z-score (XIP peptide (Xip251-270)): 0.761
z-score [2]: -1.51
z-score [3]: 0.374 (inactive)
z-score [4]: -0.926 (inactive)
z-score [5]: -0.838 (inactive)

[N-]=[N+]=NCc1ccccc1C[C@]1(C(=O)N2CCCCC2)COC(c2ccc(OCCCO)cc2)=N1
composite z-score [1]: -0.061 (inactive)
composite z-score (XIP peptide (Xip251-270)): 0.652
z-score [2]: -2.29
z-score [3]: -6.04 (inactive)
z-score [4]: -0.749 (inactive)
z-score [5]: -0.928 (inactive)

CC[C@@H](O[Si](C#C[Si](C(C)C)(C(C)C)C(C)C)(C(C)C)C(C)C)c1cn([C@H](C)c2ccccc2)nn1
composite z-score [1]: -0.645 (inactive)
composite z-score (XIP peptide (Xip251-270)): -0.0862
z-score [2]: -0.38
z-score [3]: 0.0519 (inactive)
z-score [4]: 0.0891 (inactive)
z-score [5]: -0.469 (inactive)

Source: PubChem BioAssay
